Experimental findings from PubChem BioAssay (EPA / NIEHS) are described below.

Activity calls are given as the source filed them. How the source made its calls: active means hit-call score of the fitted dose curve at least 0.9, where 1 is the maximum; inactive means score below 0.9.

Read-out in the experiment: Monokine induced gamma interferon (MIG), CXCL9 (gene 4283)
Kind of experiment: BSK_BE3C_MIG: BioMAP Diversity Plus: BE3C Assay for Monokine induced gamma interferon (MIG) Biomarker Activity (AID 2283035). The settings on record: primary human bronchial epithelial cells; actives raise or lower the signal. As for the experimental part:
BSK_BE3C is a cell-based, multiplexed-readout assay that uses bronchial epithelial cell, a human lung primary cell, with measurements taken at 24 hours after chemical dosing in a 96-well plate.BSK_BE3C_MIG is an assay component measured in the BSK_BE3C assay. It measures MIG antibody related to regulation of gene expression using ELISA technology.Data from the assay component BSK_BE3C_MIG was analyzed into 1 assay endpoint. This assay endpoint, BSK_BE3C_MIG, was analyzed with bidirectional fitting relative to DMSO as the negative control and baseline of activity. Using a type of binding reporter, gain or loss-of-signal activity can be used to understand changes in the signaling as they relate to the gene CXCL9. Furthermore, this assay endpoint can be referred to as a primary readout, because this assay has produced multiple assay endpoints where this one serves a signaling function. To generalize the intended target to other relatable targets, this assay endpoint is annotated to the cytokine intended target family, where the subfamily is chemotactic factor.
The levels of cell surface (or secreted, indicated by the prefix "s") biomarker endpoints were measured by ELISA. Overt cytotoxicity to cells in confluent adherent cultures (all systems other than the BT system) was assessed by measuring total protein levels using sulforhodamine B (SRB) staining in parallel cultures at the time of biomarker measurements, indicated as SRB endpoints. For proliferation assays for adherent cell types, individual cell types are cultured at sub-confluence and relative cell numbers quantified by SRB staining at time points optimized for each system (48 h: 3C and CASM3C systems; 72 h: BT and HDF3CGF systems; 96 h: SAg system). SRB was performed by staining cells with 0.1% SRB after fixation with 10% TCA and reading wells at 560 nm.Viability and proliferation of PBMC (T cells) was quantified by Alamar Blue reduction for the SAg and BT systems. For PBMC viability (referred to as PBMC Cytotoxicity within the assay endpoint names), cells were plated (75,000/well in a 96-well plate) and then chemical samples added for 1 h before addition of activators, SEB and TSST-1 (20 ng/mL final concentration each). Cells were incubated for 90 h. Then, Alamar Blue (20 uL/well) (Invitrogen, Cat DAL1100) was added for 6 h, and the plates were read with a fluorescence microplate reader at 546/580 nm (excitation/emission). For PBMC proliferation, cells were plated and activated as above but incubated for only 16 h prior to addition of Alamar Blue. Plates were read after 6 h.
For the molecule `CC(C)Oc1cc(-n2nc(C(C)(C)C)oc2=O)c(Cl)cc1Cl`, the result was inactive. For `COc1nc(NC(C)C)nc(NC(C)C)n1`, the outcome was inactive. As for `CCOc1cc(Oc2ccc(C(F)(F)F)cc2Cl)ccc1[N+](=O)[O-]`, the outcome was inactive. `CCCCC(CC)COC(=O)c1ccccc1C(=O)OCC(CC)CCCC` (stereo not given): the outcome was inactive. Still for that read-out and setting: the same measure for `Cc1ccc(-c2c(Cl)nc(C#N)n2S(=O)(=O)N(C)C)cc1`: “inactive”; for `COP(=S)(OC)Oc1nc(Cl)c(Cl)cc1Cl`: “inactive”. Consider `COP(N)(=O)SC` (stereo not given), for which the result was inactive. The same measure, in the same setting: under `COc1nc(C)nc(NC(=O)NS(=O)(=O)c2ccccc2Cl)n1` stands “inactive”; under `CC(Oc1ccc(Cl)cc1Cl)C(=O)O` (stereo not given), “inactive”; under `CO/C=C(/C(=O)OC)c1ccccc1Oc1cc(Oc2ccccc2C#N)ncn1`, “inactive”.

As a reminder, the AC50 is the concentration giving half of the maximal activity seen. `CCc1nn(C)c(C(=O)NCc2ccc(C(C)(C)C)cc2)c1Cl`: the AC50 was 29.4 µM (active). Consider `CON(C)C(=O)Nc1ccc(Cl)c(Cl)c1`, for which the outcome was inactive. Take `Fc1ccc(Oc2ccnc3cc(Cl)cc(Cl)c23)cc1`: the AC50 is 34.3 µM (active). In the case of `CCNc1nc(Cl)nc(NC(C)C)n1`, the outcome was inactive. As to `N#Cc1nn(-c2c(Cl)cc(C(F)(F)F)cc2Cl)c(N)c1S(=O)C(F)(F)F` (stereo not given), the AC50 is 28.3 µM (active).

Consider `C=CC1(C)OC(=O)N(c2cc(Cl)cc(Cl)c2)C1=O` (stereo not given), for which the result was inactive. On the same count and under the same terms, the same measure for `CC(C)C1(C)N=C(c2nc3ccccc3cc2C(=O)O)NC1=O` (stereo not given): “inactive”; for `COc1cnc(OC)n2nc(NS(=O)(=O)c3c(OCC(F)F)cccc3C(F)(F)F)nc12`: “inactive”; for `O=C(O)COc1nc(Cl)c(Cl)cc1Cl`: “inactive”. As for `CC1=C(C(=O)Nc2ccccc2)SCCO1`, the outcome was inactive.

As for `COC(=O)C=C(C)OP(=O)(OC)OC`, the result was inactive. The same measure, in the same setting: under `OC(c1ccc(Cl)cc1)(c1cncnc1)c1ccccc1Cl` (stereo not given) stands “inactive”. Still for that read-out and setting: under `CS/C(C)=N/OC(=O)N(C)SN(C)C(=O)O/N=C(\C)SC` stands “inactive”. Take `N#CC(CCc1ccc(Cl)cc1)(Cn1cncn1)c1ccccc1` (stereo not given): the outcome was inactive. Same read-out and setting: the same measure for `CNC(=S)S`: “inactive”.

With `CN(C)C(=S)SSC(=S)N(C)C`, the AC50 is 11.2 µM (active). Consider `N#Cc1cc(Br)c(O)c(Br)c1`, for which the result was inactive. With `COc1ccc(C(c2ccc(OC)cc2)C(Cl)(Cl)Cl)cc1`, the outcome was inactive. Still for that read-out and setting: the same measure for `COC(=O)C(C)Oc1ccc(Oc2ccc(Cl)cc2Cl)cc1` (stereo not given): “inactive”. In the case of `CCCN(CCC)c1c([N+](=O)[O-])cc(S(N)(=O)=O)cc1[N+](=O)[O-]`, the AC50 was 38.4 µM (active) [middle of 4 runs].

Take `CCOP(=S)(OCC)SCn1c(=O)oc2cc(Cl)ccc21`: the result was inactive.

In the case of `COc1nc(C)nc(NC(=O)NS(=O)(=O)c2ccccc2CCC(F)(F)F)n1`, the outcome was inactive. Turning to `Cc1cc(Cl)ccc1OCC(=O)O`, the result was inactive. With `CC(C)(C)c1ccc(CSc2cnn(C(C)(C)C)c(=O)c2Cl)cc1`, the outcome was inactive. On the same count and under the same terms, under `COC(=O)N(OC)c1ccccc1COc1ccn(-c2ccc(Cl)cc2)n1` stands “inactive”; under `CCNc1nc(Cl)nc(NCC)n1`, “inactive”; under `O=C(Nc1ccccc1)Nc1ccnc(Cl)c1`, “inactive”. With `CCCCOC(=O)c1ccccc1C(=O)OCCCC`, the result was inactive. The same measure, in the same setting: the same measure for `CCON=C(CC)C1=C(O)CC(c2c(C)cc(C)cc2C)CC1=O` (stereo not given): “inactive”; for `O=C(O)c1nc(Cl)ccc1Cl`: “inactive”.
